The panel holds about 83,000 compounds, 20% with a hit somewhere; the sample as a whole holds those more often.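 Percent growth is the endpoint: 0 to 100 indicates growth inhibition (40 means 60% inhibition), 0 means no net growth, and negative values indicate cell death.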 Active and inactive are the calls of the source. How the source made its calls: active means growth percent below 10; inactive means the rest.
Assays:
Assay in all cases: NCI-60 one-dose screen, 48 h (100 = growth as untreated, 0 = no growth, -100 = all killed)
Settings in all cases: 10 µM unless noted
HCT-15 colon = system: HCT-15 colon
HT29 colon = system: HT29 colon
SNB-75 CNS = system: SNB-75 CNS
SNB-19 CNS = system: SNB-19 CNS
U251 CNS = system: U251 CNS
PC-3 prostate = system: PC-3 prostate
SK-MEL-5 melanoma = system: SK-MEL-5 melanoma
UACC-62 melanoma = system: UACC-62 melanoma
LOX IMVI melanoma = system: LOX IMVI melanoma
SK-MEL-28 melanoma = system: SK-MEL-28 melanoma
SK-MEL-2 melanoma = system: SK-MEL-2 melanoma
EKVX NSCLC = system: EKVX NSCLC
SN12C renal = system: SN12C renal
UO-31 renal = system: UO-31 renal
TK-10 renal = system: TK-10 renal
ACHN renal = system: ACHN renal
CAKI-1 renal = system: CAKI-1 renal
A498 renal = system: A498 renal
CCRF-CEM leukemia = system: CCRF-CEM leukemia
MOLT-4 leukemia = system: MOLT-4 leukemia

Measured: growth

Cc1nc2sccn2c1-c1nnc(SCC(C)C)o1
inactive: HCT-15 colon 77.2% | HT29 colon 79.9% | SNB-75 CNS 73.7% | SNB-19 CNS 78.7% | U251 CNS 78.2% | PC-3 prostate 83.1% | SK-MEL-5 melanoma 89.4% | UACC-62 melanoma 77.2% | LOX IMVI melanoma 91.3% | SK-MEL-28 melanoma 104% | SK-MEL-2 melanoma 92.1% | EKVX NSCLC 74.5% | SN12C renal 88.4% | UO-31 renal 67.7% | TK-10 renal 127% | ACHN renal 87.8% | CAKI-1 renal 76.7% | A498 renal 98.5% | CCRF-CEM leukemia 51.6% | MOLT-4 leukemia 84.1%

O=C1Nc2cc(-c3ccc(NS(=O)(=O)c4ccc(C(F)(F)F)cc4)cc3)ccc2/C1=C/c1ccc[nH]1
inactive: HCT-15 colon 15.8% | HT29 colon 12.2% | SNB-75 CNS 18.6% | SNB-19 CNS 69.9% | U251 CNS 41.1% | PC-3 prostate 31.2% | SK-MEL-5 melanoma 42.7% | UACC-62 melanoma 30.5% | LOX IMVI melanoma 46.1% | SK-MEL-28 melanoma 47.4% | SK-MEL-2 melanoma 22.5% | EKVX NSCLC 19.5% | UO-31 renal 31.1% | TK-10 renal 32.5% | ACHN renal 31.1% | CAKI-1 renal 32.9% | A498 renal 28.9% | CCRF-CEM leukemia 18.5%
active: SN12C renal 4.64% | MOLT-4 leukemia 6.52%

Nc1cc(-c2c[nH]c3ccc(Br)cc23)nc2cc(-c3c[nH]c4ccccc34)nn12
active: HCT-15 colon -67% | HT29 colon -54.8% | SNB-75 CNS -11% | SNB-19 CNS -77.6% | U251 CNS -83.3% | PC-3 prostate -21.1% | SK-MEL-5 melanoma -96.4% | UACC-62 melanoma -89.4% | LOX IMVI melanoma -86.8% | SK-MEL-28 melanoma -98.5% | SK-MEL-2 melanoma -66.8% | EKVX NSCLC -67.5% | SN12C renal -66.3% | UO-31 renal -54% | TK-10 renal -57.3% | ACHN renal -35.5% | CAKI-1 renal -48.6% | A498 renal -77.3% | CCRF-CEM leukemia -13.8% | MOLT-4 leukemia 3.76%
